# Source: PubChem BioAssay (National Center for Advancing Translational Sciences (NCATS))
# WRN helicase inh: qHTS for Inhibitors of WRN Helicase; AID 651768, 2012; actives 0.46% (n = 360,000); Bifunctional 3'-5' exonuclease/ATP-dependent helicase WRN (Homo sapiens), Q14191; Potency, µM (doses to about 114 µM), for the others: at the top dose activity change, negative = inhibition, usual class: inhibitors; WRN helicase unwinding, fluorescent forked duplex, kinetic; further: on the % scale 0 is the no-effect control and ±100 the full control effect; nearly all actives have a fitted effect of over 55% in size
#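 WRN at 20 nM final was preincubated with compound for 15 min at room temperature; reaction started with 100 nM forked duplex oligonucleotide carrying fluorophore and quencher plus 2 mM ATP (final). Unwinding followed kinetically by red fluorescence (ex 525/em 598 nm).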
# POLB inh: qHTS Assay for Inhibitors of DNA Polymerase Beta | P06746 | Pol beta primer extension/strand displacement, fluorescence kinetic | Potency, µM (top dose mostly 114 µM), without a hit: at the highest dose activity change, negative = inhibition, most hits filed as inhibitors | actives 1.3% (n = 340,000) | AID 485314, 2010; further: on the % scale 0 is the no-effect control and ±100 the full control effect
#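 Reaction started by 50 nM substrate onto compound-treated Pol beta (10 nM, 15 min preincubation, room temperature); plates read at 0 min and 10 min. Normalized concentration-effect data fitted by four-parameter Hill equation.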
# FEN1 inh: qHTS Assay for the Inhibitors of Human Flap endonuclease 1 (FEN1). P39748. Recombinant FEN1 flap cleavage, fluorescence, 15 min. Potency, µM (highest dose often 114 µM), for inactives: top-dose activity change, negative = inhibition, usual class: inhibitors. actives 0.35% (n = 390,000). AID 588795, 2011; further: on the % scale 0 is the no-effect control and ±100 the full control effect; nearly all actives have a fitted effect of over 65% in size
#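 Potency values derive from four-parameter Hill fits of normalized qHTS data. The reaction used 10 nM FEN1 preincubated 15 min at room temperature with compound, then 50 nM DNA substrate, read at 0 and 15 min.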
# Pol iota inh: qHTS for Inhibitors of Polymerase Iota; DNA polymerase iota (Homo sapiens), Q9UNA4; Pol iota fluorescent replication assay, 10 min; Potency, µM (highest dose often 115 µM), for inactives: top-dose activity, negative = inhibition, most hits filed as inhibitors; actives 1% (n = 390,000); AID 588590, 2011
#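 Fluorescent replication assay read twice, at 0 min and 10 min after adding 50 nM (final) substrate. Enzyme (10 nM) and compounds were first incubated 15 min at room temperature; enzyme-free buffer wells were negative controls.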
# POLH inh: qHTS for Inhibitors of Polymerase Eta; Potency, µM (top dose mostly 114 µM), inactives show at the highest dose activity change, negative = inhibition, usual class: inhibitors; AID 588591, 2011; recombinant Pol eta, fluorescent DNA replication assay; DNA polymerase eta (Homo sapiens), Q9Y253; actives 1.2% (n = 390,000); further: on the % scale 0 is the no-effect control and ±100 the full control effect
#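 Fluorescent replication assay: 50 nM final substrate added after a 15 min room-temperature compound preincubation with 10 nM enzyme. Signal taken at 0 min and again at 10 min.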
# Pol kappa inh: qHTS for Inhibitors of Polymerase Kappa. purified Pol kappa, fluorescent DNA synthesis assay, 10 min. Potency, µM (highest dose often 107 µM), without a hit: at the highest dose activity, negative = inhibition, actives largely listed as inhibitors. actives 0.53% (n = 400,000); further: on the % scale 0 is the no-effect control and ±100 the full control effect
#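 Kinetic fluorescence screen: compound preincubated 15 min RT with 10 nM enzyme; 50 nM substrate (final) initiates; reads at 0/10 min.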
# * marks the source's active call; other numbers are inactive results; ? = inconclusive; · = not tested or not shown; [ ] = remark or other dose. Compounds with a hit are over-represented: about 2.4% of the library has one in this group of screens. The call rests on the fitted dose curve; in most records, active means well fitted curve in the direction sought with a large enough effect; inconclusive means small, poorly fitted or top-dose-only effect, or another doubt; inactive means no such curve, though single readings can be large; an effect the other way counts as inactive or inconclusive. Potency means the concentration at half of the fitted maximal effect.
SMILES,WRN helicase inh,POLB inh,FEN1 inh,Pol iota inh,POLH inh,Pol kappa inh
COc1cc(C(=O)NC2CCN(C)CC2)ccc1Nc1ncc2c(n1)N(CCc1ccccc1)CCC(=O)N2C,-8%,·,50µM*,-13%,-5%,-12%
Cc1ccc(-c2cc(C(=O)Nc3ccccc3C)c3ccccc3n2)o1,-23%,10µM*,-1%,0%,?,-8%
COCc1ccc(CN2CCc3c([nH]c4ccccc34)C2C(C)(C)C)o1 (stereo not drawn),-11%,20µM*,-11%,-10%,-10%,-19%
CN1CCc2nc(SCC(=O)Nc3cccc(F)c3)c(C#N)c(-c3cccs3)c2C1,-19%,19%,-9%,34%,0%,0%
CN1CCN(c2ncnc3ccc(-c4cccnc4)cc23)CC1,·,·,·,·,·,3%[60.1 µM]
C#CCOCCOCCOCCNc1nc(N2CCN(C(=O)[C@H](CCC(=O)O)n3cc(C(N)[C@H](C)CC)nn3)CC2)nc(N2CCN(C(=O)[C@H](CCC(=O)O)n3cc(C(N)[C@H](C)CC)nn3)CC2)n1 (stereo partly drawn),-7%,2%,5%,?,25µM*,-54%
Cc1ccc(NC(=O)C2CCCN(c3ncnc4onc(C)c34)C2)cc1Cl (stereo not drawn),·,1%,13%,20%,-23%,3%
COC1=CCC2([N+](=O)[O-])CN(CCO)CC1([N+](=O)[O-])C2 (stereo not drawn),-4%,0.2µM*,8%,4%,-9%,-14%
O=C(NCc1ccco1)C(c1ccc(F)cc1)N(CC1CCCO1)C(=O)Cn1nnc2ccccc21 (stereo not drawn),1%,0.32µM*,-14%,16%,-17%,-6%
Cc1ccc(-c2cc(C(=O)NC3=NCCS3)c3cc(Br)ccc3n2)o1,·,79µM*,·,·,·,·
O=C(CC(NC(=O)c1ccccc1)c1ccccc1)OCc1nc(-c2cccc(Cl)c2)no1 (stereo not drawn),·,·,-16%,-21%,·,-15%
O=C(O)c1c(C(=O)O)c(-c2ccc(F)cc2)n2c1CCC2,-2%,10%,-11%,22%,-11%,-11%
CCOc1ccc(-c2csc(/C(C#N)=C\c3ccc(O)c([N+](=O)[O-])c3)n2)cc1,?,28µM*,79µM*,?,22µM*,3%
CCc1nc2ccc(C(=O)NCc3ccc(N(C)C)cc3)cc2nc1CC,·,14%,20%,20%,-4%,-4%[60.1 µM]
Cc1ccccc1-n1c(C)cc(/C=N/Nc2ccc([N+](=O)[O-])cn2)c1C,-3%,26%,11%,2%,-8%,-6%
O=C(Nc1ccc2oc(-c3ccncc3)nc2c1)c1cccs1,-30%,22µM*,?,6%,?,-27%
COc1ccc(-c2coc3ccc(OC4OC(COC(C)=O)C(OC(C)=O)C(OC(C)=O)C4OC(C)=O)cc3c2=O)cc1 (stereo not drawn),·,·,·,·,·,-9%[19.4 µM]
CCN1CCN(C(=O)c2c(C)nn(-c3ccc(F)cc3)c2-n2cccc2)CC1,·,2%,15%,24%,-6%,-18%
Cc1ccc(C(=O)c2cn(Cc3ccc(F)cc3)c3nc(C)ccc3c2=O)cc1,·,1%,12%,79µM*,-9%,-16%
CC(NS(=O)(=O)c1ccccc1)C(=O)NC1CCCC1 (stereo not drawn),-5%,?,-4%,-22%,79µM*,-9%
O=C(O)C1Nc2c(Cl)cc(Cl)cc2C2C=CCC12 (stereo not drawn),10µM*,?,22µM*,4µM*,2.8µM*,8.9µM*
CCS(=O)(=O)N1Cc2ccccc2CC1C(=O)Nc1nnc(SCc2ccc(C#N)cc2)s1 (stereo not drawn),?,10µM*,-9%,?,?,?
Cc1ccc2nc(SC(Cc3cc(Cl)ccc3Cl)C(=O)O)[nH]c2c1 (stereo not drawn),·,?,-9%,29%,-19%,-4%[60.1 µM]
COc1ccc(-c2nc3ccccc3s2)cc1NC(=O)c1cccc(F)c1,·,13µM*,?,?,-29%,-4%[60.1 µM]
Cc1ccc(CN(C(=O)c2ccccc2F)c2ccccn2)o1,·,56µM*,-14%,79µM*,-23%,?
